Records with an inconclusive call do not appear. Activity calls are given as the source filed them. Rule for the calls, unless noted: active = hit-call score of the fitted dose curve at least 0.9, where 1 is the maximum; inactive = score below 0.9.

In assay [1] the target is Peroxisome proliferator-activated receptor gamma (Homo sapiens) (UniProt P37231). Briefly: OT_PPARg_PPARgSRC1_0480: Odyssey Thera (OT) 8-hour Protein-Complementation Assay for Peroxisome Proliferator-activated Receptor Gamma / SRC-1 Co-activator (AID 2283387; active = hit-call score of the fitted dose curve at least 0.9, where 1 is the maximum;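 note: nuclear to cytoplasmic split Venus YFP fluorescence ratio reporting PPARg SRC-1 interaction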). A digest of the protocol: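 Read-out: 488 nm N/C fluorescence ratio from complemented Venus YFP fragments, ≥350 cells per image, gain-of-signal fitted against DMSO baseline. Fusions of PPARg/SRC-1 with IFP1/IFP2 expressed transiently in HEK293T; compounds applied 8 h.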
Peroxisome proliferator-activated receptor gamma (Homo sapiens), sequence (P37231 whole entry, looked up, the tested form may be a part): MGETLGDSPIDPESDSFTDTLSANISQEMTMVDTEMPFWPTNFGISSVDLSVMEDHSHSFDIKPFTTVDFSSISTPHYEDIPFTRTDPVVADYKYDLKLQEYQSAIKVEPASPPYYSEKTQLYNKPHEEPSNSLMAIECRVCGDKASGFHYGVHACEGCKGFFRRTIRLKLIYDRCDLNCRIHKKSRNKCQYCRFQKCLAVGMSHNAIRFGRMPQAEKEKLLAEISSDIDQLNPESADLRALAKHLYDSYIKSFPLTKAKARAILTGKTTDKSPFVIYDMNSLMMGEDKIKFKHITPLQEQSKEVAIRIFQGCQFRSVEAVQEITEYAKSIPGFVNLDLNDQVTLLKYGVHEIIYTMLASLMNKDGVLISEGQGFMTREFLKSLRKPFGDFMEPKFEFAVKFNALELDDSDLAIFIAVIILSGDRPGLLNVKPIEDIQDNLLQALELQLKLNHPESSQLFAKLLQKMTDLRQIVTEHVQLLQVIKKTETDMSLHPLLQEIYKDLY

Assay [2] has the same target. As to the kind of experiment: OT_PPARg_PPARgSRC1_1440: Odyssey Thera (OT) 24-hour Protein-Complementation Assay for Peroxisome Proliferator-activated Receptor Gamma/ SRC-1 Co-activator (AID 2283388; active = hit-call score of the fitted dose curve at least 0.9, where 1 is the maximum;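 note: nuclear to cytoplasmic ratio of reconstituted Venus YFP fluorescence in fixed imaged cells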). The gist of the method: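 Readout: nuclear-to-cytoplasmic 488 nm fluorescence ratio, ≥350 cells per image, 8 images per well, after 24 h compound exposure of HEK293T expressing PPARg/SRC-1 split-YFP fusions. Activity fitted in positive direction against DMSO.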

Read-out in assay [3]: Tumor necrosis factor receptor superfamily member 6 (Homo sapiens) (UniProt P25445)
Briefly: LTEA_HepaRG_FAS: Life Technologies and Expression Analysis (LTEA) Assay for Fas cell surface death receptor (FAS) using HepaRG (AID 2283447). The conditions noted are these: mRNA level, 48 h; actives raise or lower the signal. The gist of the method:
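Differentiated human HepaRG cells, pre-cultured 48 h, were exposed in duplicate for 48 h to 8-point half-log concentrations (top 100 uM, 0.5% DMSO) in serum-free induction medium; FAS mRNA measured by qRT-PCR, normalized to ACTB/GAPDH/POLR2A, bidirectional fit versus DMSO.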

Read-out in assay [4]: Fatty acid synthase (Homo sapiens) (UniProt P49327)
Briefly: LTEA_HepaRG_FASN: Life Technologies and Expression Analysis (LTEA) Assay for Fatty Acid Synthase (FASN) using HepaRG (AID 2283448). The conditions noted are these: mRNA level, 48 h; actives raise or lower the signal. A digest of the protocol:
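Transcript-level assay: HepaRG liver cells are treated for 48 h across an eight-point range topping at 100 uM, and FASN mRNA, normalized to three housekeeping genes, is compared with DMSO controls in both directions.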

Read-out in assay [5]: Cyclin D2 (CCND2), CCND2 (gene 894)
As to the kind of experiment: LTEA_HepaRG_CCND2: Life Technologies and Expression Analysis (LTEA) Assay for Cyclin D2 (CCND2) using HepaRG (AID 2283449).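 Note: CCND2 transcript measured by TaqMan qRT-PCR and normalised to three housekeeping genes.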 The conditions noted are these: mRNA level, 48 h; actives raise or lower the signal. The gist of the method: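 Differentiated human HepaRG cells were exposed for 48 h in serum-free induction medium to eight half-log concentrations topping at 100 uM (0.5% DMSO vehicle). CCND2 mRNA was quantified by TaqMan qRT-PCR, normalised to ACTB, GAPDH and POLR2A, and fitted bidirectionally against DMSO.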

Read-out in assay [6]: catalase (CAT), CAT (gene 847)
Briefly: LTEA_HepaRG_CAT: Life Technologies and Expression Analysis (LTEA) Assay for catalase (CAT) using HepaRG (AID 2283452). Conditions: mRNA level, 48 h; actives raise or lower the signal. The gist of the method: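 Differentiated HepaRG cells in serum-free induction medium were dosed 48 h in duplicate, eight half-log concentrations from 100 uM in 0.5% DMSO. Transcript measured by TaqMan qRT-PCR, normalised to ACTB/GAPDH/POLR2A, fitted bidirectionally against DMSO.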

Read-out in assay [7]: flavin-containing dimethylaniline monooxygenases 3 (FMO3), FMO3 (gene 2328)
Briefly: LTEA_HepaRG_FMO3: Life Technologies and Expression Analysis (LTEA) Assay for flavin-containing dimethylaniline monooxygenases 3 (FMO3) using HepaRG (AID 2283453).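 For AC50: FMO3 transcript by TaqMan qRT-PCR normalized to ACTB GAPDH and POLR2A.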 Conditions: mRNA level, 48 h; actives raise or lower the signal. The gist of the method: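 HepaRG, 48 h exposure, 8-pt half-log series from 100 uM, 0.5% DMSO vehicle, duplicates; FMO3 transcript by Fluidigm TaqMan qRT-PCR, housekeeping-normalized; gain/loss fit vs DMSO.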

Read-out in assay [8]: Cytochrome P450 (CYP1A1), CYP1A1 (gene 1543)
Briefly: LTEA_HepaRG_CYP1A1: Life Technologies and Expression Analysis (LTEA) Assay for Cytochrome P450 (CYP1A1) using HepaRG (AID 2283454). Conditions: mRNA level, 48 h; actives raise or lower the signal. A digest of the protocol: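 qRT-PCR read-out: CYP1A1 transcript normalized to three housekeeping genes, fitted bidirectionally against 0.5% DMSO vehicle baseline. Human HepaRG cells, 48 h chemical exposure, 8-point half-log series topping at 100 uM.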

Read-out in assay [9]: CFLAR gene, CFLAR (gene 8837)
As to the kind of experiment: LTEA_HepaRG_CFLAR: Life Technologies and Expression Analysis (LTEA) Assay for CFLAR gene using HepaRG (AID 2283455). Conditions: mRNA level, 48 h; actives raise or lower the signal. The gist of the method: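 HepaRG cells were plated for 48 h, switched to serum-free induction medium, then exposed in duplicate for 48 h to 8 concentrations (top 100 uM, half-log steps, 0.5% DMSO). CFLAR mRNA was measured by qRT-PCR, normalized to ACTB, GAPDH and POLR2A.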

Read-out in assay [10]: Cyclin Dependent Kinase Inhibitor 1A (CDKN1A), CDKN1A (gene 1026)
Briefly: LTEA_HepaRG_CDKN1A: Life Technologies and Expression Analysis (LTEA) Assay for Cyclin Dependent Kinase Inhibitor 1A (CDKN1A) using HepaRG (AID 2283450). The conditions noted are these: mRNA level, 48 h; actives raise or lower the signal. The gist of the method: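 HepaRG, 48 h dosing, 8-pt half-log series from 100 uM top, 0.5% DMSO vehicle, duplicates. Readout: TaqMan qRT-PCR of CDKN1A transcript, housekeeping-normalized (ACTB, GAPDH, POLR2A). Up/down curve fit relative to DMSO.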

Read-out in assay [11]: Cyclin D1 (CCND1), CCND1 (gene 595)
As to the kind of experiment: LTEA_HepaRG_CCND1: Life Technologies and Expression Analysis (LTEA) Assay for Cyclin D1 (CCND1) using HepaRG (AID 2283451). The conditions noted are these: mRNA level, 48 h; actives raise or lower the signal. A digest of the protocol: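 qRT-PCR (Fluidigm 96.96 array) read-out of transcript level, housekeeping-normalized (ACTB/GAPDH/POLR2A). HepaRG cells, 48 h chemical exposure, 8-point half-log series from 100 uM, 0.5% DMSO vehicle; gain or loss relative to DMSO baseline.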

For assay [12], the target named is Retinoic acid receptor RXR-alpha (Homo sapiens) (UniProt P19793). As to the kind of experiment: OT_NURR1_NURR1RXRa_0480: Odyssey Thera (OT) 8-hour HEK293T Protein Complementation Assay for Nurr1/retinoid X receptor (RXR) (AID 2283385; active = hit-call score of the fitted dose curve at least 0.9, where 1 is the maximum). A digest of the protocol:
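Compounds are applied to HEK293T cells carrying Nurr1 and RXRα linked to reporter fragments. After 8 h, fluorescence intensity reports heterodimer formation, with DMSO as baseline.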

Assay [13] has the same target. Briefly: OT_NURR1_NURR1RXRa_1440: Odyssey Thera (OT) 24-hour HEK293T Protein Complementation Assay for Nurr1/retinoid X receptor (RXR) (AID 2283386; active = hit-call score of the fitted dose curve at least 0.9, where 1 is the maximum). The gist of the method:
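Measured as fluorescence from a reconstituted split reporter, this 24 h HEK293T complementation assay scores compound-induced gain of Nurr1/RXRα association relative to DMSO.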

The nature of assay [14]: CEETOX_H295R_11DCORT: CeeTox H295R High-throughput Steroidogenesis Assay for 11-Deoxycortisol (11DCORT) (AID 2283432). The conditions noted are these: actives raise or lower the signal. The gist of the method:
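H295R cells; 10 uM forskolin prestim 48 h; compound in 0.1% DMSO 48 h; media extracted with MTBE; 11-deoxycortisol by LC-MS/MS, 7-point standard curve; gain/loss vs DMSO baseline; viability by MTT in same wells.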

Assay [15] can be described thus: CEETOX_H295R_ANDR: CeeTox H295R High-throughput Steroidogenesis Assay for Androstenedione (ANDR) (AID 2283436). Conditions: actives raise or lower the signal. A digest of the protocol: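 H295R human adrenal cells (passages ≤10) were exposed to test chemicals for 48 h; androstenedione in medium was MTBE-extracted and quantified by HPLC-MS/MS against a 7-point standard curve. Bidirectional fitting used DMSO as baseline.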

Assay [16] can be described thus: CEETOX_H295R_CORTIC: CeeTox H295R High-throughput Steroidogenesis Assay for Corticosterone (CORTIC) (AID 2283437).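 Note: corticosterone secreted into medium quantified by mass spectrometry.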 The conditions noted are these: actives raise or lower the signal. The gist of the method: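 H295R cells were prestimulated 48 h with 10 uM forskolin, then exposed 48 h to test chemical in 0.1% DMSO. Medium corticosterone was MTBE-extracted and quantified by HPLC-MS/MS; bidirectional fit versus DMSO baseline.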

The nature of assay [17]: CEETOX_H295R_CORTISOL: CeeTox H295R High-throughput Steroidogenesis Assay for Cortisol (AID 2283438).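 Note: cortisol secreted into medium quantified by LC-MS/MS.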 Conditions: actives raise or lower the signal. A digest of the protocol:
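Human adrenocortical H295R cells (passage ≤10) received test chemicals for 48 h after forskolin priming. Secreted cortisol was measured by LC-MS/MS.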

Assay [18] is described as follows: CEETOX_H295R_DOC: CeeTox H295R High-throughput Steroidogenesis Assay for DOC (AID 2283439). Conditions: actives raise or lower the signal. A digest of the protocol: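 Secreted DOC was quantified from H295R media by HPLC-MS/MS after 48 h chemical exposure following 48 h forskolin (10 uM) prestimulation. Values were fitted in both directions relative to DMSO, the negative control and baseline.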

A short description of assay [19]: CEETOX_H295R_PROG: CeeTox H295R High-throughput Steroidogenesis Assay for Progesterone (PROG) (AID 2283442). Conditions: actives raise or lower the signal. The gist of the method:
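Progesterone read-out: HPLC-MS/MS on MTBE extracts of conditioned medium after 48 h chemical exposure of forskolin-primed (10 uM, 48 h) H295R cells. Gain or loss of signal was fitted relative to DMSO baseline.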

Retinoic acid receptor RXR-alpha (Homo sapiens), sequence (P19793 whole entry, looked up, the tested form may be a part): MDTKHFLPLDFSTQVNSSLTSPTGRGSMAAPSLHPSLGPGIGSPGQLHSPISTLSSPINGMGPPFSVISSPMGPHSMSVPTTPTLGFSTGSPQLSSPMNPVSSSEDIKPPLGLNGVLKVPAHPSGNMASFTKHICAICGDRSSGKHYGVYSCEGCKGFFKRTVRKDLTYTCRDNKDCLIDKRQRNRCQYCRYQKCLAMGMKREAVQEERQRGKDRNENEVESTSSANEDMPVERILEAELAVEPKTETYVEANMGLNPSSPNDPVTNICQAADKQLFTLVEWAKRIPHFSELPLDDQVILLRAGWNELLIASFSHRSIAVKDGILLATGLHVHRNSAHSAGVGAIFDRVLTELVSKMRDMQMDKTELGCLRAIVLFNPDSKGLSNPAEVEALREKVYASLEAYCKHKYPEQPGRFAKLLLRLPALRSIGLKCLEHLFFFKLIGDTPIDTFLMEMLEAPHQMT
Fatty acid synthase (Homo sapiens), sequence (P49327 whole entry, looked up): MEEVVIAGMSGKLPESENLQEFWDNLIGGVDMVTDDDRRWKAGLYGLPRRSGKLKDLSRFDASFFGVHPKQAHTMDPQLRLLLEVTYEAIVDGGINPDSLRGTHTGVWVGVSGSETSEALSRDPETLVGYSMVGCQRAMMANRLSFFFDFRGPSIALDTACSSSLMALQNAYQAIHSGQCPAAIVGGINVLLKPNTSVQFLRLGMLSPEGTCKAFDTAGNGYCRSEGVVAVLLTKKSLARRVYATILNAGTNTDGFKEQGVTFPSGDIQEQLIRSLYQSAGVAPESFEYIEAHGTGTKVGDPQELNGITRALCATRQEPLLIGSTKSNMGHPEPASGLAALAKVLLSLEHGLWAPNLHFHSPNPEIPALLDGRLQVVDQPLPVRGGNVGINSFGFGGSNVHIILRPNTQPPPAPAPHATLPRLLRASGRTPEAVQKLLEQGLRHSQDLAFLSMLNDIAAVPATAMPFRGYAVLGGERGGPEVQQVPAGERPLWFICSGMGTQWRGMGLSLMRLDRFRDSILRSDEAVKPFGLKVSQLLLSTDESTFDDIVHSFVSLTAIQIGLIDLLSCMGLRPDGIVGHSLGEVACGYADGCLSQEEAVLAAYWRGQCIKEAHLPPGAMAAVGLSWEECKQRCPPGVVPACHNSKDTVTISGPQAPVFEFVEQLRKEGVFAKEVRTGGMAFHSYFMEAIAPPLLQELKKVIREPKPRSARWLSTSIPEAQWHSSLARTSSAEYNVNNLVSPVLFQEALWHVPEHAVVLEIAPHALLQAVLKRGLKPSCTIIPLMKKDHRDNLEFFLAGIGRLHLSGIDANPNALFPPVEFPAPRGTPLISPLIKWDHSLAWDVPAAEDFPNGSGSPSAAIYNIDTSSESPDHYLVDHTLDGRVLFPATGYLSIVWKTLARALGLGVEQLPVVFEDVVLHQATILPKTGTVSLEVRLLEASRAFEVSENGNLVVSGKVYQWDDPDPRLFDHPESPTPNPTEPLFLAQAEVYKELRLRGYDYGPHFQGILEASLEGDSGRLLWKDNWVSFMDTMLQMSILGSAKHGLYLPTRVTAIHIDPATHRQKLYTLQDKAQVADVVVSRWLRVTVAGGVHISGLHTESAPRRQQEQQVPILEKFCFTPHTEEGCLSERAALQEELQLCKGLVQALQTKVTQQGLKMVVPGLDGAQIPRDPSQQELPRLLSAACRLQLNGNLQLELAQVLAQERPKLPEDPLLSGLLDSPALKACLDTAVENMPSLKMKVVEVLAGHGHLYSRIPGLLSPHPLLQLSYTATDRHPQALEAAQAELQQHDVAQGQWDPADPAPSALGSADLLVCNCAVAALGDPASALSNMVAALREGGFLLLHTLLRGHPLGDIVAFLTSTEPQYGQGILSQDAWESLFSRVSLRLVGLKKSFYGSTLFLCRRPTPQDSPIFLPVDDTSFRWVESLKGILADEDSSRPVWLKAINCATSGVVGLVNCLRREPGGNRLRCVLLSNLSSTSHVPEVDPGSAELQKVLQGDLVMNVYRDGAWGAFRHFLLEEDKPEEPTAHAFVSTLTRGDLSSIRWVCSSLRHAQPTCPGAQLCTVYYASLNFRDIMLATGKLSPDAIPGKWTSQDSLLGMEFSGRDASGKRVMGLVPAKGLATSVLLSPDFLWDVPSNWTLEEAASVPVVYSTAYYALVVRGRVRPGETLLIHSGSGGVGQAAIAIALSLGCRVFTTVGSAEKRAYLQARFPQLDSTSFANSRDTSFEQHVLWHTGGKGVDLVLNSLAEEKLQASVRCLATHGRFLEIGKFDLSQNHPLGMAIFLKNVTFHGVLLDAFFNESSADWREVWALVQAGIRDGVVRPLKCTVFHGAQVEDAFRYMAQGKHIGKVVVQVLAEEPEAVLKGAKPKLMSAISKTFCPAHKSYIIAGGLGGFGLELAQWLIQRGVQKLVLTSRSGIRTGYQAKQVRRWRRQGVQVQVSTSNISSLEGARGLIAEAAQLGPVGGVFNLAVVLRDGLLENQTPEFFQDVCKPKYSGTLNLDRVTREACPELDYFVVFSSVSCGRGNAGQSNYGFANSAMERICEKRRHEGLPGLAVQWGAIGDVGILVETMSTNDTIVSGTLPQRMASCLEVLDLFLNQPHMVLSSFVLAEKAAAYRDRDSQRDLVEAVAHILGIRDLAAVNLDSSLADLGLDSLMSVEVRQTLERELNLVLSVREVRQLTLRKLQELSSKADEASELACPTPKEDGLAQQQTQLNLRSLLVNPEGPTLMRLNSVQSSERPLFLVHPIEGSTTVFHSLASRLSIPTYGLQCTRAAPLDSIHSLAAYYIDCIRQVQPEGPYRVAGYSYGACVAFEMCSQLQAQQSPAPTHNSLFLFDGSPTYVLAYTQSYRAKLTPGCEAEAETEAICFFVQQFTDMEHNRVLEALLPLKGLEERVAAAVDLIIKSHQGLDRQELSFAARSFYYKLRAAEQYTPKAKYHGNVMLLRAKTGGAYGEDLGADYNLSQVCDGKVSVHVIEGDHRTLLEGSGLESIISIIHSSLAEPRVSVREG

Consider `CN(C)C(=O)C1(N2CCCCC2)CCN(CC[C@@]2(c3ccc(Cl)c(Cl)c3)CN(C(=O)c3ccccc3)CCO2)CC1`, for which the outcome in assay [1], in assay [2], in assay [3] and in assay [5] was inactive. Also, the AC50 in assay [4] is 61 µM (active); in assay [6], 17.2 µM (active); in [7] it was 13.7 µM (active); in [8] it was 24.7 µM (active); in assay [9] it was 61.9 µM (active).
On to `CN(C)c1ccc(C(=C2C=CC(=[N+](C)C)C=C2)c2ccc(N(C)C)cc2)cc1`, for which the compound was classed as inactive in assay [1], in assay [2], in assay [3], in [5] and in [10]. Also, the AC50 in assay [4] was 3.9 µM (active); in assay [11], 37.1 µM (active); in assay [6] it was 3.73 µM (active); in [7], 4.03 µM (active); in [8], 7.18 µM (active); in [9], 29.6 µM (active).
`Cc1cn([C@H]2C[C@H](N=[N+]=[N-])[C@@H](CO)O2)c(=O)[nH]c1=O`: the compound was classed as inactive in [12], in [13], in assay [1], in assay [2], in assay [3] and in assay [4]. The call in assay [10], in assay [11], in [6], in assay [7], in [8] and in [9] was inactive.
With `CCCCCCCCN(C)CCCCCCCC`, the compound was called inactive in assay [12], in assay [13], in [1], in [2], in assay [14] and in [15]. Also, the call in assay [16], in [17], in assay [18], in assay [19], in assay [3] and in assay [4] was inactive. Besides, the result in assay [5], in assay [10], in [11], in assay [6], in assay [7] and in [8] was inactive. In addition, in assay [9], the call was inactive.

Broadly, the AC50 is the concentration at which the activity in the assay is half-maximal.
